Source: PubChem BioAssay
NS1 function inh: blocks influenza NS1 protein function | Potency, µM (doses to about 46.1 µM), without a hit: at the top dose activity, positive = more growth | actives 0.4% (n = 270,000) | AID 2326; calls by dose curve; note: potency is the fitted concentration of half-maximal effect; actives are rising curves; nearly all actives have a fitted effect of over 50% in size
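A cell-based growth assay was used: compounds that relieve NS1-induced slow growth of budding yeast raise OD600. Assay medium was yeast nitrogen base with ammonium sulphate and -URA supplement, pH 6.0, with 2% galactose.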
TbPYK inhibitor: inhibitors of Trypanosoma brucei pyruvate kinase; Q57TT1; TbPYK enzyme, Kinase-Glo Plus ATP luminescence, 45 min; Potency, µM (top dose mostly 76.8 µM), for inactives: at the highest dose activity, negative = inhibition, hits mostly inhibitors; actives 0.12% (n = 410,000); AID 624173; note: potency is the fitted concentration of half-maximal effect; % is set by controls: 0 for no effect and ±100 for the full control effect; nearly all actives have a fitted effect of over 50% in size
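Luminescence from Kinase-Glo Plus, added after a 45-minute room-temperature reaction, served as the end-point read-out. The enzyme and substrate were preincubated with compound before ADP (130 uM final) initiated turnover. Concentration-effect curves came from normalized qHTS data.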
CHX counter: affects cycloheximide protein synthesis inhibition readout, counter-screen; cell reporter, cycloheximide protein synthesis inhibition counterscreen; max response, %; actives 12% (n = 300,000); AID 2314; in the data active = max response mostly above about 13%, no sharp cut-off; inactive = mostly below about 14%; note: read at 38.3 µM for the half of the compounds with a filed dose; 0% is about no effect
LmPK inh: blocks Leishmania mexicana pyruvate kinase activity | Q27686 | purified LmPK, Kinase-Glo ATP luminescence, 1 h | Potency, µM (titrated, usually from 57.5 µM), for inactives: at the top dose activity change, negative = inhibition, hits mostly inhibitors | actives 0.37% (n = 290,000) | AID 1721; note: potency is the fitted concentration of half-maximal effect; % is set by controls: 0 for no effect and ±100 for the full control effect
Target sequence (Q27686 whole entry, looked up): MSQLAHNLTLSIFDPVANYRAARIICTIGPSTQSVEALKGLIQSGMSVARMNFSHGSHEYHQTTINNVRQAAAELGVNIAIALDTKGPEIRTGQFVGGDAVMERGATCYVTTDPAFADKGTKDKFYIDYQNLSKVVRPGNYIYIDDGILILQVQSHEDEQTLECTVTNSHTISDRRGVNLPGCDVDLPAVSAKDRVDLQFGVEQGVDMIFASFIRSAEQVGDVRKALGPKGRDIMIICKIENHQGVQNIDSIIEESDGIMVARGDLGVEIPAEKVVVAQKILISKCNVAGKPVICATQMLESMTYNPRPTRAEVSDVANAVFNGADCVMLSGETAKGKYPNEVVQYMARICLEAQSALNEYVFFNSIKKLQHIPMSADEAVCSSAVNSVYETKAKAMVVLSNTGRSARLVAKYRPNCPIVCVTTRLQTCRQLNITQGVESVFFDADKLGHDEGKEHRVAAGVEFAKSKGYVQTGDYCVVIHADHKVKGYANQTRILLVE
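Kinase-Glo luminescence read after 1 h RT reaction of 0.1 nM LmPK with 0.5 mM PEP and 0.1 mM ADP. Activity scaled between uninhibited and enzyme-free controls.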
SARS PLP yeast: SARS-CoV PLP inhibition in yeast | S. cerevisiae expressing SARS-CoV PLpro, growth rescue | Potency, µM (series often up to 32.9 µM), for the others: top-dose activity, positive = growth rescue, most hits filed as activators | actives 0.19% (n = 330,000) | AID 485353; calls by dose curve; note: potency is the fitted concentration of half-maximal effect; 0% is about no effect; nearly all actives have a fitted effect of over 55% in size
Shiga inhibitor: Shiga toxin inhibition. Vero cells, Shiga toxin protein synthesis inhibition reporter. inhibition, % at 38.7 µM. actives 9.2% (n = 290,000). AID 2315; in the data active = inhibition mostly above about 28%, no sharp cut-off; inactive = mostly below about 43%; note: 0% is about no effect
Numbers without * were called inactive; ? = inconclusive; nt = no result given; + = active, no number. Only a selection was taken, and hits are over-represented in it overall. Unless noted, calls come from the whole dose curve; as a rule, active = well fitted curve in the direction sought with a large enough effect; inconclusive = small, poorly fitted or top-dose-only effect, or another doubt; inactive = no such curve, though single readings can be large; an effect the other way counts as inactive or inconclusive.

SMILES	NS1 function inh	TbPYK inhibitor	CHX counter	LmPK inh	SARS PLP yeast	Shiga inhibitor
O=C(CSc1nc2ccccc2[nH]1)c1ccc(Cl)s1	3%	-21%	39*	3%	-4%	86*
Clc1ccc2oc(SCc3cccnc3)nc2c1	-6%	-2%	23*	-3%	-3%	66*
CC1CCC(=NNC(=O)Cc2cccn2C)CC1 (centres undefined)	nt	-4%	-1	2%	0%	3
CCCCc1nn2c(=O)cc(COC(=O)c3cccc(NC(=O)c4cccc(Cl)c4)c3)nc2s1	nt	4%	nt	nt	nt	nt
COC(=O)C1=C(C)N(CCCC(=O)O)C(=O)NC1c1ccc(C#N)cc1 (centres undefined)	nt	-4%	nt	nt	nt	nt
CCCC1CC(=O)OC1(C)C(=O)CSc1n[nH]c(-c2ccccc2)n1 (centres undefined)	9%	nt	21	2%	nt	66*
CSc1ccccc1NC(=O)CSc1nnc(Cc2ccccc2)o1	-7%	-10%	-2	-5%	19%	-3
CC(C)Oc1cccc(C(=O)NC(=S)Nc2cccnc2)c1	5%	3%	32*	0%	?	40
Cc1occc1C(=O)NNC(=O)Nc1ccc(Cl)c(Cl)c1	-15%	?	13*	1%	19%	22
COc1ccc(NC(=O)Nc2cccs2)cn1	5%	-14%	9.5*	2%	1%	18
CCN1C(=O)/C(=C2/C=Cc3cc(C)ccc3N2CC)N(C)C1=S	-15%	?	-2	14µM*	-8%	-9
COc1ccc(OCc2cc(C(=O)N3CCCC(CO)C3)no2)c2ccccc12 (centres undefined)	1%	1%	44*	-7%	3%	84*
COc1ccc2cc(C(=O)C3CCCN(C(=O)CCc4cnn(C)c4)C3)ccc2c1 (centres undefined)	-7%	-4%	27*	-8%	-2%	43*
CC(C)(C)c1ccc(C(=O)N/C(=C\c2cccs2)C(=O)NCc2ccco2)cc1	-60%	10%	33*	4%	-6%	55
CCC/C(C#Cc1ccsc1)=C1/c2ccccc2C(=O)N1c1ccccc1	nt	0%	nt	nt	9%	nt
CCc1ccc(NC(=O)CSc2nccn2-c2ccc(OC)cc2)cc1	nt	-9%	nt	nt	nt	nt
O=C(CNCc1cccs1)Nc1ccc(OC(F)(F)F)cc1	0%	5%	20*	-1%	-2%	82*
Cn1c(C(=O)NCc2cccs2)cc2oc3ccccc3c21	-7%	1%	62*	0%	-2%	82*
CCOC(=O)c1csc(N)n1	6%	-7%	34*	-25%	-1%	80*
CCCn1nnc(NC(=O)c2ccc(Br)o2)n1	-1%	-9%	18	-7%	-4%	18
COc1ccccc1CNC(=O)c1sccc1C	-2%	0%	6	5%	-1%	35
O=C(/C=C/Nc1ccccc1)c1ccc(Oc2ncccn2)cc1	-1%	2%	24*	-21%	-4%	109*
NS(=O)(=O)c1ccc(N/C=C\C(=O)c2ccc3ccccc3c2)cc1	3%	-3%	31*	-4%	-9%	18
COc1ccc(-n2nc3ccc(N)cc3n2)cc1	nt	-3%	nt	nt	nt	nt
Cc1ccc(N/N=C/c2ccc3c(c2)OCCO3)cc1Cl	-7%	-11%	55*	1%	-37%	28*
SMILES	NS1 function inh	TbPYK inhibitor	CHX counter	LmPK inh	SARS PLP yeast	Shiga inhibitor
COc1cccc(N2C(=O)C3NN=C(C(=O)CN4C(=O)c5ccccc5C4=O)C3C2=O)c1 (centres undefined)	-1%	-6%	0	8%	0%	-5
CCCCCCC(=O)Nc1ccc(Br)cn1	-24%	0%	30*	1%	-1%	50*
CC(=O)Nc1cccc(OC(=O)c2ccoc2C)c1	?	-3%	9.7*	-1%	0%	13
O=C(Nc1cc([N+](=O)[O-])ccc1F)c1ccc2ccccc2c1	-5%	0%	5	0%	-2%	4
Cc1ccc(NC(=O)NC(=O)CSc2nnc(-c3ccc(Cl)cc3Cl)n2N)c(C)c1	-6%	-5%	64*	-9%	0%	179*
CC(=O)c1ccc(NC(=O)CSc2cn(CC(=O)N3CCCCC3)c3ccccc23)cc1	nt	1%	nt	nt	nt	nt
COc1ccccc1CNc1cc(-c2ccccc2)ccc1OC	-1%	-6%	6	0%	-3%	-9
Cc1occc1C(=O)N/N=C/c1cccs1	-8%	-17%	33*	14µM*	-10%	84*
O=C(c1ccc(N2CCCS2(=O)=O)cc1)N1CCN(c2ccccc2)CC1	-1%	1%	0	-1%	-1%	15
O[C@H](CN1CC1)[C@@H](O)CN1CC1	-5%	nt	nt	nt	nt	nt
CCc1cc(C(=O)NCc2ccccc2)no1	nt	-5%	nt	nt	nt	nt
CC(C)CC(=O)Nc1nc2ccc(S(C)(=O)=O)cc2s1	4%	-14%	17*	-1%	-1%	67*
O=C(COC(=O)CCc1nc2ccccc2s1)Nc1nc(-c2ccccc2)cs1	8%	7%	18*	3%	2%	47*
Cc1oc(-c2cccs2)nc1CNC[C@H]1O[C@@H](n2cnc(C(N)=O)n2)[C@H](O)[C@@H]1O	nt	0%	nt	nt	nt	nt
Cn1cnnc1Sc1cc(N2CCN(S(=O)(=O)c3ccc4ccccc4c3)CC2)ccc1[N+](=O)[O-]	?	-1%	11*	1%	16%	26
Cc1ccc(-c2nnc(-c3ccccc3)o2)cc1	-22%	-5%	49*	?	-25%	49*
CSc1ccccc1NC(=O)c1ccccn1	nt	-8%	18*	1%	-1%	45*
COc1ccccc1N1CCN(/N=C/c2cc(OC)c(OC(C)=O)c(OC)c2)CC1	10%	-1%	-3	1%	-1%	nt
CCCCn1c(Cc2ccccc2)n[nH]c1=S	-1%	11µM*	-6	?	-7%	15
CCCCC(=O)N(CCOC)c1nnc(-c2ccc(OC)cc2)s1	-10%	-6%	2	-4%	2%	23
CCCc1ccc(Oc2cc(C)nc(N3CCOCC3)n2)cc1	-29%	-4%	9	6%	13%	23
Nc1c(C(=O)Nc2ccc(F)cc2)nnn1-c1cccc(C(F)(F)F)c1	nt	3%	15*	-5%	1%	21
CCNC(=S)NNC(=O)c1c(Cl)c(C)nn1C	4%	-2%	-2	1%	3%	-2
O=C(NC(=S)NCCc1ccccc1)c1ccccc1F	0%	-4%	41*	-8%	12%	94*
Cc1cc2c(Nc3ccccc3)ncnc2s1	1%	3%	3	-5%	-1%	21
Clc1ccc(-c2ccnc(-n3cccc3)n2)s1	6%	-3%	8	0%	-1%	16
